According to PMC4336329 (PLoS ONE, 2015):
About 14,000 (4.5%) of roughly 310,000 compounds showed an effect of 50% or more. Effects have a minus sign here. The full list was thinned out, with strong results kept by preference.

biological target: human ether-à-go-go-related gene (hERG) potassium channel (human, UniProt Q12809); experiment: primary screen, population patch clamp on CHO cells stably expressing hERG; higher = less effect of the substance
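Further: peak tail current of the secondary pulse compared with the same well before compound.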

human ether-à-go-go-related gene (hERG) potassium channel, sequence (Q12809 whole entry, looked up): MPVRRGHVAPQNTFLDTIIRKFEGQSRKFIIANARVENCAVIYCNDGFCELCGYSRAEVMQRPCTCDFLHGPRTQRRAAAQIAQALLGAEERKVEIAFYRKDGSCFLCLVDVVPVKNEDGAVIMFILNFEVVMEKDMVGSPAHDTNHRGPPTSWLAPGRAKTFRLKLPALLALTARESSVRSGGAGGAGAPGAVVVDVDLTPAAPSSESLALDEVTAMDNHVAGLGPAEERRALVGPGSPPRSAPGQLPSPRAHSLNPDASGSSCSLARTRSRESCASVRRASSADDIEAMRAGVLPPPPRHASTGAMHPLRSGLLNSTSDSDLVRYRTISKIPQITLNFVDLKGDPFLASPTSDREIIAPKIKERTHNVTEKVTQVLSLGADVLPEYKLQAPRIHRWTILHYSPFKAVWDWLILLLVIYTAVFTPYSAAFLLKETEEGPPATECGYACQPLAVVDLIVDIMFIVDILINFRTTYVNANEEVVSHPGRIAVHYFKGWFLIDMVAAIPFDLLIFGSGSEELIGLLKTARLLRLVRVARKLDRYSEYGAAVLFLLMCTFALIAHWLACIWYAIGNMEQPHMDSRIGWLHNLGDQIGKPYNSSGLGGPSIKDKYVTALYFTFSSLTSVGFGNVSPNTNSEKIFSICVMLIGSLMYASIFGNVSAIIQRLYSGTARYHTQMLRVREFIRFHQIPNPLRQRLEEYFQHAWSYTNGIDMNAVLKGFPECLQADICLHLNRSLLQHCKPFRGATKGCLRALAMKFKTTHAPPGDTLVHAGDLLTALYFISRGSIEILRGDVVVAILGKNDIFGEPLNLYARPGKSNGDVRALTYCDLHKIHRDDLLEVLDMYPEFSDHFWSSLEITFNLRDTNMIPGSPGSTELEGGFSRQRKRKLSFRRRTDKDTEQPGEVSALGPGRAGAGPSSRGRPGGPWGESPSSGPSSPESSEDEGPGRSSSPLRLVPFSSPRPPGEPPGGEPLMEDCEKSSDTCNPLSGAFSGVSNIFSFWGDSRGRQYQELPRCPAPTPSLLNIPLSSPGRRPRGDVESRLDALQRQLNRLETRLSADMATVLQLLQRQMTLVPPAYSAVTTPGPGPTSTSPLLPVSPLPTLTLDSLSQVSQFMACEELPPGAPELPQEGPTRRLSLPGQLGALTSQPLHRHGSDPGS

| SMILES | hERG current change (%, negative = inhibition) at 10uM |
| --- | --- |
| COc1ccc2[nH]cc(C(=O)CN(C)C)c2c1 | 9.06% |
| O=C(NCc1ccccc1CN1CCCC1)C1CCN(S(=O)(=O)c2ccc(F)c(F)c2)CC1 | -59.1% |
| CCOC(=O)c1cc2c(=O)n3ccccc3nc2n(CC2CCCO2)c1=NC(C)=O (stereo not shown) | -1.13% |
| CSc1ccc(/C=N/NC(=O)c2sccc2C)cc1 | 15.4% |
| Cc1ccc(S(=O)(=O)/C(C#N)=C/c2c(N3CCN(Cc4ccccc4)CC3)nc3ccccn3c2=O)cc1 | 5.58% |
| O=C(Cc1ccsc1)NCc1ccccc1F | 17.1% |
| CSc1cccc(NC(=O)COC(=O)C2CCN(S(=O)(=O)c3ccccc3)CC2)c1 | 4.09% |
| C=CCn1c(=O)c(C=Nc2cccc([N+](=O)[O-])c2)c(O)n(CCCC)c1=O | -55% |
| CCOc1ccc(N(CC(=O)NCc2ccc(OC)cc2)C(=O)CCC(=O)Nc2nccs2)cc1 | 8.55% |
| COc1ccccc1NC(=O)NCC(=O)Nc1c(C)cccc1C | 30.5% |
| C=CCn1c(SCC(=O)NCCc2ccccc2)nc2c([nH]c3ccccc32)c1=O | -3.29% |
| Cc1cc(NS(C)(=O)=O)c(=O)n(Cc2c(F)cccc2Cl)c1 | 8.86% |
| O=C(CN1CCN(c2ccc(O)cc2)CC1)Nc1ccc2c(c1)OCCO2 | 2.24% |
| CCCNC(=O)c1onc(CSc2cccc(OC)c2)c1C(=O)NCCC | -7.12% |
| CN1CCN(C(=O)/C=C/c2ccc(C#N)cc2)CC1 | -54.3% |
| CN1CCN(C(=O)c2cn(-c3ccccc3)nc2-c2cccnc2)CC1 | -18.4% |
| Cc1ccc(C)c(OCCC(=O)OCC(=O)N2CCN(S(=O)(=O)c3ccc(Cl)cc3)CC2)c1 | -29.8% |
| C=CCn1c(SCc2ccc(C#N)cc2)nnc1-c1ccccc1 | -57.8% |
| CCN(CC)CCn1c(NC(=O)c2ccccc2O)nc2ccccc21 | -68% |
| CC(C)CCN1CCN(Cc2ccc3nsnc3c2)CC1CCO (stereo not shown) | -42.6% |
| CC(c1ccccc1)N1CC(C(=O)N2CCN(c3ccccc3)CC2)CC1=O (stereo not shown) | -27.2% |
| c1ccc(-c2oc3ncnc(NCCCN4CCOCC4)c3c2-c2ccccc2)cc1 | -87.1% |
| O=C(Cc1ccc(S(=O)(=O)N2CCOCC2)s1)N1CCN(S(=O)(=O)c2cccc(Cl)c2)CC1 | -5.33% |
| CCC(C)NCCOCCSc1ccc(Cl)cc1.O=C(O)C(=O)O (stereo not shown) | -46.9% |
| Cc1cccc(N2CCN(CC(=O)NCC3CCCCC3)CC2)c1C.Cl | -6.63% |
| O=C(COC(=O)CCCc1c[nH]c2ccccc12)Nc1ccc2c(c1)OCO2 | 15.1% |
| COc1ccccc1Cn1c(=O)c2ccccc2n2c(SCc3csc(C)n3)nnc12 | -6.34% |
| COc1ccc(C(=O)c2c3ccc([N+](=O)[O-])cc3[n+]([O-])n2CCCC(N)=O)cc1 | -34.6% |

| SMILES | hERG current change (%, negative = inhibition) at 10uM |
| --- | --- |
| Cc1ccc2c(c1)N(CCC(=O)NCCN1CCOCC1)C(=O)CO2 | -2.16% |
| CCN1CCN(S(=O)(=O)c2ccc(C(=O)Nc3sc4c(c3C(N)=O)CCN(CC)C4)cc2)CC1 | 12.4% |
| CCN(CC)S(=O)(=O)c1ccc(-c2nnc(SCc3nnc(-c4ccccc4)o3)o2)cc1 | 7.63% |
| COc1cccc(N2C(=O)C3CCCN3C2c2ccc(F)cc2)c1 (stereo not shown) | 6.88% |
| COc1ccccc1NS(=O)(=O)c1ccc2c(c1)NC(=O)CC(=O)N2 | 14.5% |
| CC(=O)N1CCN(C(=O)CCc2nc3ccccc3c(=O)[nH]2)CC1 | 2.7% |
| N/C(Cc1ccc([N+](=O)[O-])cc1)=N\OC(=O)c1cccc(Br)c1 | -58% |
| CC(Cc1ccccc1)NC(=O)Cc1ccc([N+](=O)[O-])cc1 (stereo not shown) | -17.8% |
| Cc1nc(Nc2ccc(Cl)cc2)c2oc3ccccc3c2n1 | 3.95% |
| COc1ccc(NS(=O)(=O)c2cccc3cccnc23)cc1OC | 24.2% |
| CCn1c(SCC(=O)NCCc2ccccc2)nc2c(c1=O)SC(C)C2 (stereo not shown) | 5.03% |
| c1ccc(Cn2c(NCc3ccccn3)nc3ccccc32)cc1 | -39% |
| CCN1CCN(C(=S)c2ccc(O)cc2)CC1 | 11% |
| CCCCNC(=S)NNC(=O)c1ccc2c(c1)OCO2 | 5.46% |
| CCn1c(=O)c(=O)[nH]c2cc(C(=O)NC(C)c3ccc(S(N)(=O)=O)cc3)ccc21 (stereo not shown) | 3.47% |
| CCCCn1c(Nc2ccccc2)nc2ccccc21 | 24.7% |
| Cc1ccc(C(=O)N2CCN(c3ccccn3)CC2)cc1 | -14.3% |
| Cc1ccc(CNC(=O)CN(c2cccc([N+](=O)[O-])c2)S(=O)(=O)c2ccccc2)cc1 | -25% |
| CC(C)(C)c1nc(S(=O)(=O)c2ccc(Cl)cc2)c(N2CCOCC2)o1 | -14.2% |
| O=C(c1ccco1)N1CCN(CC(O)COc2ccc3oc4ccccc4c3c2)CC1 (stereo not shown) | -66.4% |
| O=C(Nc1ccc2c(c1)nc1n2CCCCC1)c1cc(S(=O)(=O)N2CCOCC2)ccc1Cl | -15.5% |
| COC(=O)COc1ccc2c(-c3cccc([N+](=O)[O-])c3)cc(=O)oc2c1 | -31.8% |
| COC(=O)c1ccc(OCCOc2ccc(C(=O)OC)cc2)cc1 | -14.3% |
| CCN(C(=O)CN1C(=O)NC(c2ccccc2)(c2ccc(C)c(C)c2)C1=O)C1CCS(=O)(=O)C1 (stereo not shown) | -53.4% |
| c1ccc(C[C@H]2CNCCN2CC2(c3ccccc3)CC2)cc1 | -14.9% |
| C=CCN(c1ccc(C(=O)NCCc2ccccc2)cc1)S(C)(=O)=O | -6.23% |
| COc1cccc(-c2cc(C(=O)NC3CCCC3)c3ccccc3n2)c1 | -36.8% |
